Inconclusive results are not listed. Calls of active or inactive are those of the source. Unless noted, the call rests on the fitted dose curve; in most records, active means well fitted curve in the direction sought with a large enough effect in the repeat runs; inconclusive means weak or mixed curves; inactive means no such curve, though single readings can be large; an effect the other way counts as inactive or inconclusive.
Tests used:
[1] = qHTS assay to identify small molecule antagonists of the thyroid receptor (TR) signaling pathway - cell viability counter screen (AID 743064); further: nearly all actives have a fitted effect of over 50% in size
Outline: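 In rat pituitary GH3.TRE-Luc reporter cells co-exposed to compound and 1 nM T3 for 23.5 h, cytotoxicity was assessed with CellTiter-Fluor in the same wells, read by fluorescence.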

[2] = qHTS assay to identify small molecule antagonists of the thyroid receptor (TR) signaling pathway (AID 743065); further: series mostly up to about 70 µM; nearly all actives have a fitted effect of over 55% in size
Outline: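 Antagonism measured as loss of luciferase signal in GH3 cells stably carrying a TRE-luciferase reporter, co-treated with compound and T3 (1 nM final) for 23.5 h at 37 C. Viability was read in the same well by CellTiter-Fluor.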

[3] = system: thyroid hormone receptor (rat, GH3 cells); assay: qHTS assay to identify small molecule agonists of the thyroid receptor (TR) signaling pathway (AID 743066; calls by dose curve)
[4] = molecular target: Estrogen receptor (Homo sapiens) (UniProt P03372); assay: qHTS assay to identify small molecule antagonists of the estrogen receptor alpha (ER-alpha) signaling pathway (AID 743069; active means well fitted curve in the direction sought with a large enough effect in the signal ratio in the repeat runs, not every such curve was filed as active; the % refers to the signal ratio)
Sequence of Estrogen receptor (Homo sapiens) (P03372 whole entry, looked up): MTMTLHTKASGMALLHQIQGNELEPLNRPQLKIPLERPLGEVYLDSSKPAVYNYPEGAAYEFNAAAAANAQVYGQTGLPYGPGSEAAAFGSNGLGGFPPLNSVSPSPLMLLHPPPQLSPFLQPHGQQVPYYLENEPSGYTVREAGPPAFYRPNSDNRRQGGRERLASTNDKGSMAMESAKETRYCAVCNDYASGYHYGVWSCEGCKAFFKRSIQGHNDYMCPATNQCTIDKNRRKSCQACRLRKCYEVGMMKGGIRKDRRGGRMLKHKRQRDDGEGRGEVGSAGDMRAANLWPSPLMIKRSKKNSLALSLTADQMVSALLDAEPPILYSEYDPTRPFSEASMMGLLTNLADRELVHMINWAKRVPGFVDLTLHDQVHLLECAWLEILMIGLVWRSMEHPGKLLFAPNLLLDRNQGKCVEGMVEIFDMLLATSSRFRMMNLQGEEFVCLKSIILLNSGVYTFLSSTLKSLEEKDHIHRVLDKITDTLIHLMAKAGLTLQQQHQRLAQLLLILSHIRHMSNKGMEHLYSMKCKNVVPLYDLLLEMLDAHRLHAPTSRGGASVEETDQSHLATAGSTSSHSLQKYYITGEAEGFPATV
Outline: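 Compound effects are measured against 17beta-estradiol stimulation in HEK293 cells with a UAS-controlled beta-lactamase reporter for ER-alpha. Exposure lasts 18 hr at 37C; LiveBLAzer B/G FRET substrate follows for 2 hr at room temperature.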

[5] = qHTS assay to identify small molecule antagonists of the estrogen receptor alpha (ER-alpha) signaling pathway - cell viability counter screen (AID 743074; calls by dose curve;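 further: HEK293 cells carrying ER-alpha-UAS-bla reporter stimulated with 17beta-estradiol; nearly all actives have a fitted effect of over 45% in size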)
[6] = molecular target: Estrogen receptor (Homo sapiens) (UniProt P03372); assay: qHTS assay to identify small molecule agonists of the estrogen receptor alpha (ER-alpha) signaling pathway (AID 743075; calls by dose curve)
[7] = molecular target: Estrogen receptor (Homo sapiens) (UniProt P03372); assay: qHTS assay to identify small molecule agonists of the estrogen receptor alpha (ER-alpha) signaling pathway using the BG1 cell line (AID 743079); further: nearly all actives have a fitted effect of over 20% in size
[8] = qHTS assay to identify small molecule antagonists of the estrogen receptor alpha (ER-alpha) signaling pathway using the BG1 cell line (AID 743080; calls by dose curve;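 further: BG1 cells stimulated with 17beta-estradiol alongside compound; series mostly up to about 70 µM; nearly all actives have a fitted effect of over 25% in size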)
Outline: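 Seeding, 24 h rest, compound transfer from DMSO, 17beta-estradiol addition, 21.5 h incubation, CellTiter-Fluor (30 min, 37 C), then ONE-Glo (30 min, room temperature): this sequence was run on BG1-Luc-4E2 reporter cells.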

[9] = qHTS assay to identify small molecule antagonists of the estrogen receptor alpha (ER-alpha) signaling pathway using the BG1 cell line - cell viability counter screen (AID 743081);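 further: compound given together with 17beta-estradiol as the ER stimulus; series mostly up to about 70 µM; nearly all actives have a fitted effect of over 45% in size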
Aromatase (Homo sapiens) = Aromatase (Homo sapiens) (UniProt P11511); assay: qHTS assay to identify aromatase inhibitors (AID 743083); further: series mostly up to about 70 µM; nearly all actives have a fitted effect of over 55% in size
Sequence of Aromatase (Homo sapiens) (P11511 whole entry, looked up): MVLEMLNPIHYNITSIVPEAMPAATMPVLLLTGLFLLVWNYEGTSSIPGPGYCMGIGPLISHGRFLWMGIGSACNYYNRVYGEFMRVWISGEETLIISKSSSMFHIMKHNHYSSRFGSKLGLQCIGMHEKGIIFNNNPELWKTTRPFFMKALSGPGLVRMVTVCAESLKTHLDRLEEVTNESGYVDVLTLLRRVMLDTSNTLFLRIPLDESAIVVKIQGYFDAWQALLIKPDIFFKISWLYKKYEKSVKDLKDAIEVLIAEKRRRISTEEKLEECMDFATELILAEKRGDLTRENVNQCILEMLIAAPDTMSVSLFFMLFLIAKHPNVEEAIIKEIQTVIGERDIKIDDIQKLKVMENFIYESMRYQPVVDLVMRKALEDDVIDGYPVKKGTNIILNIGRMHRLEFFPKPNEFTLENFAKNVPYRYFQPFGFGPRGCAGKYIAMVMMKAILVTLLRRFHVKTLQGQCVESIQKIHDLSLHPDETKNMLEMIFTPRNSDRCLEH

Measured: Potency

CC(=O)OCc1ccccc1
inactive: all assays above

Brc1ccc(Br)c(Br)c1
inactive: all assays above

CC(=O)CC(C)(C)O
not listed: [8]
inactive: all other assays above

CCNc1cccc(C)c1
not listed: [8]
inactive: all other assays above

CCCCCCCC=O
inactive: all assays above

CNC(=S)N(C)C
not listed: [8]
inactive: all other assays above

CCCCCCCCCCO
not listed: [8]
inactive: all other assays above

CN(C)c1ccc(O)c2c1C[C@H]1C[C@H]3[C@H](N(C)C)C(=O)C(C(N)=O)=C(O)[C@@]3(O)C(=O)C1=C2O
not listed: [8]
inactive: all other assays above

CCCCCCCO
not listed: [8]
inactive: all other assays above

Cc1ccc(S(=O)(=O)N=C=O)cc1
inactive: all assays above

CC1(C)CC(N)CC(C)(CN)C1 (centres undefined)
inactive: all assays above

C=CCCCCCCCCC(=O)O
inactive: all assays above

O=c1[nH]cnc2[nH]ncc12
not listed: [8]
inactive: all other assays above

CC(C)(Oc1ccc(CCNC(=O)c2ccc(Cl)cc2)cc1)C(=O)O
inactive: all assays above

CC1(C)NC(=O)NC1=O
not listed: [8]
inactive: all other assays above

C[Si]1(C)O[Si](C)(C)O[Si](C)(C)O[Si](C)(C)O1
inactive: all assays above

Cc1ccc([N+](=O)[O-])cc1S(=O)(=O)O
inactive: all assays above

C=CC(=O)OCCC(=O)O
not listed: [8]
inactive: all other assays above

c1ccc2c(c1)Cc1ccccc1-2
inactive: all assays above

CC(C)CC(C)O (centres undefined)
not listed: [8]
inactive: all other assays above

OC1C(O)C(O)C(O)C(O)C1O (centres undefined)
not listed: [8]
inactive: all other assays above

CCO[Si](CCC#N)(OCC)OCC
inactive: all assays above

CC(=O)OCCOC(C)=O
inactive: all assays above
